# Measured values as given in PubChem BioAssay.
# Active and inactive are the calls of the source.
# Experiments:
# [1] = test system: Plasmodium falciparum Sir2 (PF13_0152, Sir2A); experiment: Plasmodium falciparum Sir2A binding compounds – biochemical, small-molecule microarray, 635 nm fluorescence, primary screen (AID 1098); conditions: fluorescence 635 nm, higher = more signal;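 also: score merges spot fluorescence intensity with its signal-to-noise ratio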
# [2] = probe aDKK1 binding to arrayed compounds – biochemical, biotinylated probe, 635/667 nm fluorescence, primary screen (AID 1099); conditions: small-molecule microarray, higher = more signal;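 also: score merges 667nm spot fluorescence with signal to noise across triplicate slides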
# [3] = probe aCHRDL2 binding to arrayed compounds – biochemical, biotinylated probe, 635/667 nm fluorescence, primary screen (AID 1100); conditions: small-molecule microarray, higher = more signal
# [4] = change in splice reporter luminescence, either direction, cell-based, HEK293, spliceosome inhibition project, primary screen (AID 1101); conditions: HEK293 splicing luciferase reporter, 24 h, higher = more signal, called active from +8 up or from −8 down;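 also: HEK293 cells carrying a splicing-competent luciferase reporter gene; test concentration not given here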
# [5] = target: Fibroblast growth factor 10 (Homo sapiens) (UniProt O15520); experiment: compounds binding fibroblast growth factor 10 – biochemical, small-molecule microarray, 635 nm fluorescence, primary screen (AID 1102); conditions: FGF10 binding, fluorescence 635 nm, higher = more signal
# [6] = test system: glycogen synthase kinase-3 (GSK3A per assay name; protocol says GSK3B); experiment: compounds binding glycogen synthase kinase-3 – biochemical, small-molecule microarray, 635 nm fluorescence, GSK3A, primary screen (AID 1103); conditions: fluorescence 635 nm, higher = more signal; also: the record names both GSK3A and GSK3B
# [7] = target: Epidermal growth factor receptor (Homo sapiens) (UniProt P00533); experiment: compounds binding epidermal growth factor receptor – biochemical, small-molecule microarray, 635 nm fluorescence, primary screen (AID 1104); conditions: EGFR binding, higher = more signal;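 also: score merges 667 nm emission intensity with spot signal to noise over triplicate slides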
# [8] = target: Follistatin-related protein 3 (Homo sapiens) (UniProt O95633); experiment: compounds binding follistatin-related protein 3 – biochemical, small-molecule microarray, 635 nm fluorescence, primary screen (AID 1105); conditions: FSTL3 binding, higher = more signal;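 also: score merges emission near 667 nm and signal to noise per printed spot across three slides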
# [9] = target: Dickkopf-related protein 1 (Homo sapiens) (UniProt O94907); experiment: small molecules binding DKK1 protein – biochemical, small-molecule microarray, 635 nm fluorescence scan, primary screen (AID 1106); conditions: higher = more signal;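 also: score merges emission near 667 nm with signal to noise over three replicate slides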
# [10] = test system: Inhibin beta A chain (activin A); experiment: small molecules binding activin A – biochemical, small-molecule microarray, 635 nm fluorescence scan, primary screen (AID 1107); conditions: INHBA, higher = more signal;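 also: mouse activin A protein probed at 4.33 µg/mL on printed slides; score merges bound-protein fluorescence near 667 nm with spot signal-to-noise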
# [11] = test system: Human papillomavirus type 1a protein E7 (residues 44-93); experiment: small molecules binding HPV E7 44-93 – biochemical, small-molecule microarray, residues 44-93, 635 nm fluorescence, primary screen (AID 1108); conditions: fluorescence 635 nm, higher = more signal;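 also: E7 fragment applied at 1 µg/mL in TBST for 1 h at 4 C; score combines spot fluorescence with its signal to noise ratio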
# [12] = hepatitis C replication reporter changes, two-sided – Huh7 cells, luciferase reporter, HCV replication inhibitor project, primary screen (AID 1109); conditions: Huh7 HCV replicon luciferase reporter, 48 h; higher = more signal;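 also: huh7 hepatoma cells harbouring a luciferase neomycin HCV replicon reporter; luciferase luminescence as measure of HCV replicon replication; test concentration not given here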
# [13] = target: Left-right determination factor 2 (Homo sapiens) (UniProt O00292); experiment: small molecules binding LEFTY2 protein – biochemical, small-molecule microarray, 635 nm fluorescence scan, primary screen (AID 1110); conditions: higher = more signal
# [14] = target: Calmodulin-1 (Homo sapiens) (UniProt P0DP23); experiment: small molecules binding calmodulin-1 with EGTA – biochemical, small-molecule microarray, Cy5-labelled CALM1, profiling panel (AID 1111); conditions: Cy5-CALM1 binding fluorescence, higher = more signal;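 also: labelled calmodulin applied in Tris saline Tween buffer holding calcium plus EGTA and DTT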
# [15] = target: Calmodulin-1 (Homo sapiens) (UniProt P0DP23); experiment: small molecules binding Ca-loaded calmodulin-1 – biochemical, small-molecule microarray, Cy5-labelled CALM1, plus calcium, artefact control for SMM control-protein annotation, profiling panel (AID 1112); conditions: Cy5-CALM1 binding fluorescence, higher = more signal;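 also: score merges spot fluorescence with signal to noise from triplicate slides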
# [16] = probe aWnt5a binding to arrayed compounds – biochemical, biotinylated probe, 635/667 nm fluorescence, primary screen (AID 1113); conditions: small-molecule microarray, higher = more signal;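 also: score merges 667 nm fluorescence intensity with signal-to-noise per printed feature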
# [17] = probe aShh binding to arrayed compounds – biochemical, biotinylated probe, 635/667 nm fluorescence, primary screen (AID 1114); conditions: small-molecule microarray, higher = more signal;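 also: probe is biotin-labelled aShh protein from a stem cell growth factor screen; measures binding of labelled protein to compounds printed on the slide; score merges feature fluorescence at 667 nm with signal-to-noise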
# [18] = probe aNog binding to arrayed compounds – biochemical, biotinylated probe, 635/667 nm fluorescence, primary screen (AID 1115); conditions: small-molecule microarray, higher = more signal;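 also: probe is biotinylated aNog protein used at 0.15 µg/mL for 1 h at 4 C; z-score combines 667 nm fluorescence of each spot with its signal to noise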
# [19] = target: Torsin-1A-interacting protein 1 (Homo sapiens) (UniProt Q5JTV8); experiment: compound microarray binding of lysate hLAP1 – cell lysate, small-molecule microarray, COS7 lysate, 635/667 nm fluorescence, primary screen (AID 1116); conditions: 635 nm fluorescence, higher = more signal
# [20] = target: Alpha-bungarotoxin (Bungarus multicinctus) (UniProt P60615); experiment: compounds binding labelled alpha-BTX control protein – biochemical, small-molecule microarray, Alexa647 label, 635/667 nm fluorescence, artefact control for SMM control protein annotation, profiling panel (AID 1117); conditions: alpha-BTX-A647 binding fluorescence, higher = more signal
# Chain of Alpha-bungarotoxin (Bungarus multicinctus) (P60615 whole entry, looked up): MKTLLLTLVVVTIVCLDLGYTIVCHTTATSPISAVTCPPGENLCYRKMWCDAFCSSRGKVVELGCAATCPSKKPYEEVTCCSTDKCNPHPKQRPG
# Chain of Dickkopf-related protein 1 (Homo sapiens) (O94907 whole entry, looked up): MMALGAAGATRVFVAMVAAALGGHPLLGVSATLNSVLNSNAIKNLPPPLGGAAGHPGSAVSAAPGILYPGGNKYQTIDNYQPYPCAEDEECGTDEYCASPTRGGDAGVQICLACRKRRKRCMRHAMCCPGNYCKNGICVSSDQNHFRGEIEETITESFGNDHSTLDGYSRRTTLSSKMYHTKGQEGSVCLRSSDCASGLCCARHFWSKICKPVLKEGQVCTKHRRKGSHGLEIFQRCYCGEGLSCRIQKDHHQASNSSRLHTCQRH
# Chain of Left-right determination factor 2 (Homo sapiens) (O00292 whole entry, looked up): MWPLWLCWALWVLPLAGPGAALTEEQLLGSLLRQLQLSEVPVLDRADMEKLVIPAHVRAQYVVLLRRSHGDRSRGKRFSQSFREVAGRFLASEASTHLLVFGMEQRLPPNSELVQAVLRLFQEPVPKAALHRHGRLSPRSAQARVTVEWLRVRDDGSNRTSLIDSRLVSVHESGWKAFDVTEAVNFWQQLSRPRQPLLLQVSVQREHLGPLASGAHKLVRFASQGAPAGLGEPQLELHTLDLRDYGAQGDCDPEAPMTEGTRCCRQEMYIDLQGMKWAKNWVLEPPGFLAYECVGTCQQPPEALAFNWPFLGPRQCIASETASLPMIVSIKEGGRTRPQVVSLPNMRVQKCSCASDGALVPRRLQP
# Chain of Follistatin-related protein 3 (Homo sapiens) (O95633 whole entry, looked up): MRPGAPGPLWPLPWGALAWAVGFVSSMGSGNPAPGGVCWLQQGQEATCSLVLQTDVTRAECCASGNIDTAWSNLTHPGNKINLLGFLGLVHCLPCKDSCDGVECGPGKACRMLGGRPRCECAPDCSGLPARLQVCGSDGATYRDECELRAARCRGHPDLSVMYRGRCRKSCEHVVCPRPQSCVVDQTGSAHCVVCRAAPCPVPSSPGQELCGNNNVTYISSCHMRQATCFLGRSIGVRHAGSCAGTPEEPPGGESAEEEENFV
# Chain of Epidermal growth factor receptor (Homo sapiens) (P00533 whole entry, looked up): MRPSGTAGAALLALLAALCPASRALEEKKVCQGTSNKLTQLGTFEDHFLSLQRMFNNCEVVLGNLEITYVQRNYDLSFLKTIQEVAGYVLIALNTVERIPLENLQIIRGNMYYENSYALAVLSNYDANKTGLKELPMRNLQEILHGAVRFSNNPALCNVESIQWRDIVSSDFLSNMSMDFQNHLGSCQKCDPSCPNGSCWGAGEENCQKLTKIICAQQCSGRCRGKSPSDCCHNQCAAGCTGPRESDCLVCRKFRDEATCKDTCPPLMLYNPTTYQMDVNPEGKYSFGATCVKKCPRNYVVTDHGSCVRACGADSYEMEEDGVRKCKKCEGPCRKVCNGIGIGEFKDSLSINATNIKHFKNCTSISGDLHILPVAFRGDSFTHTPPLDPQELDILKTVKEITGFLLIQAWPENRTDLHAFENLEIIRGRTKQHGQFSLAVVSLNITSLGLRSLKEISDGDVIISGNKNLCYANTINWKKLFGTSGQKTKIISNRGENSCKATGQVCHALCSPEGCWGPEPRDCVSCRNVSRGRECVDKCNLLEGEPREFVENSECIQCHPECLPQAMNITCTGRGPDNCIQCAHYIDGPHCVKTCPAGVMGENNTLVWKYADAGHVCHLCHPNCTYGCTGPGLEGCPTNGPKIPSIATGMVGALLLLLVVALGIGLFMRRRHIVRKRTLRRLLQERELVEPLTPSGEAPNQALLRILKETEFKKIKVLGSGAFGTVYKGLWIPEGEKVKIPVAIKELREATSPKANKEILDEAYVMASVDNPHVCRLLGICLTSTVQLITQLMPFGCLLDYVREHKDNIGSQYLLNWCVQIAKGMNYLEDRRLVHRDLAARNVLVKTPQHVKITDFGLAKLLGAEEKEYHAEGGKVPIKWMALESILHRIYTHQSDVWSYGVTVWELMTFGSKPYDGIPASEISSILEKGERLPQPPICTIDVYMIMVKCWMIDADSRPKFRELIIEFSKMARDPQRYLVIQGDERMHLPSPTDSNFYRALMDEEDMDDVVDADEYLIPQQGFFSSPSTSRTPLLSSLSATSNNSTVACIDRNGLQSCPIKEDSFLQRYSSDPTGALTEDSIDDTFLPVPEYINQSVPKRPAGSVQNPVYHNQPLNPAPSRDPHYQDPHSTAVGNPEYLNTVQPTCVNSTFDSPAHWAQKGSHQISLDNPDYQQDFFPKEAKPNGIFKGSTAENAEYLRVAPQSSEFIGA
# Chain of Torsin-1A-interacting protein 1 (Homo sapiens) (Q5JTV8 whole entry, looked up): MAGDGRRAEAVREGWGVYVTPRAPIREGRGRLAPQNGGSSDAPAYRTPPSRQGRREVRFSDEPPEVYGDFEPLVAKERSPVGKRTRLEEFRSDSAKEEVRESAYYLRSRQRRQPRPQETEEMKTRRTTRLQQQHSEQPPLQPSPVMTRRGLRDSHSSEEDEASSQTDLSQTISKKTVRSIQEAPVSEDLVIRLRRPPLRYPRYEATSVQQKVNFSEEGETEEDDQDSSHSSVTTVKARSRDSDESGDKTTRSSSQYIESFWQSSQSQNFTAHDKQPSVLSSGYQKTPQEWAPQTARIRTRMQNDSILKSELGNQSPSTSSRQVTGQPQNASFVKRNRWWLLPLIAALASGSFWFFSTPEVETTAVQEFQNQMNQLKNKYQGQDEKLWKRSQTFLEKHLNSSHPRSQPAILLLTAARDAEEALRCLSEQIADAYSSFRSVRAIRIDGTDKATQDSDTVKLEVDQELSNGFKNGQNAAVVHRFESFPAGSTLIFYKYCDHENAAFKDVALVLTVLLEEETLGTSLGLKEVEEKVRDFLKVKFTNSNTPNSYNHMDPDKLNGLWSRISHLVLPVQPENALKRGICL
# Chain of Fibroblast growth factor 10 (Homo sapiens) (O15520 whole entry, looked up): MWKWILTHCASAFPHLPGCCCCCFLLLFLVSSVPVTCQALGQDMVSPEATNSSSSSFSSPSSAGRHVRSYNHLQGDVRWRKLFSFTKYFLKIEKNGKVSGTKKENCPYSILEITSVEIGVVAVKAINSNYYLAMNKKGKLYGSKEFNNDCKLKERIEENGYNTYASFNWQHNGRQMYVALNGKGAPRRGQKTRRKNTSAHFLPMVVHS
Compound,composite z-score [1],composite z-score [2],composite z-score [3],z-score [4],composite z-score [5],composite z-score [6],composite z-score [7],composite z-score [8],composite z-score [9],composite z-score [10],composite z-score [11],z-score [12],composite z-score [13],composite z-score [14],composite z-score [15],composite z-score [16],composite z-score [17],composite z-score [18],composite z-score [19],composite z-score [20]
COc1cc(CO)cc(I)c1O[C@H]1C=C(C(=O)NCCO)C[C@@H](N(CC2CCCCC2)C(=O)c2cc3ccccc3oc2=O)[C@@H]1O,-0.375,-0.34,-0.293,-0.00607 (inactive),0.975,0.0996,0.6,0.797,0.174,0.14,-0.376,0.806,0.252,0.0059,-0.857,-0.185,-0.0904,-0.446,0.646,-0.431
C#C[C@H](O[Si](C#Cc1ccccc1)(C(C)C)C(C)C)c1ccccc1,2.08,-0.156,0.104,-0.647 (inactive),0.0189,-0.75,-0.765,-0.643,-0.854,0.0677,-0.285,-0.733,-0.962,-0.226,0.418,-0.162,-0.154,-0.333,-0.246,0.821
C=CC[C@@]1(C(=O)N2CCOCC2)N=C(c2ccc(OCCCO)cc2)O[C@@H]1c1ccccc1,-0.406,0.853,0.845,-0.462 (inactive),0.293,0.175,-0.622,-0.72,-0.191,0.437,0.0433,-0.802,-0.464,0.0981,0.0806,-0.166,-0.184,0.34,1.68,2.84
Cc1ccccc1C(O)C1C=CC2C(=O)N(c3ccccc3)C(=O)C2N1Nc1ccc(C#N)cc1 (stereo not given),1.56,1.35,1.4,0.898 (inactive),1.16,1.3,0.832,1.05,0.311,0.958,1.22,-0.15,0.588,2.68,1.27,0.24,0.333,2.26,3.02,1.94
COc1ccc([Si](C)(C)[C@@H]2[C@@H](CCO)O[C@]3(C(=O)N(Cc4ccc(NC(=O)[C@H](C)O)cc4)c4ccccc43)[C@H]2C)cc1,1.3,0.305,0.161,-4.19 (inactive),0.245,0.993,0.226,0.335,0.0302,0.316,1.39,-5.23,0.0969,0.805,-0.0051,-0.12,-0.0626,0.0169,0.694,0.94
Cc1ccc(S[C@]2(C(=O)O)CC(=O)N(Cc3cc(C(F)(F)F)cc(C(F)(F)F)c3)[C@@H]2c2ccc(CO)cc2I)cc1,1.3,0.483,1.16,-1.48 (inactive),-0.458,-1.13,-1.65,-1.07,-1.38,0.645,-0.0997,-1.39,-2.05,-0.279,0.74,-0.0824,0.0767,0.181,0.598,-0.206
C=CCC(OC(C)=O)[C@@H]1[C@@H](N(Cc2cc3ccccc3o2)C(=O)c2ccc(C)cc2)c2cc(OCCCO)ccc2N1C(=O)c1ccc2ccccc2n1 (stereo not given in full),-0.222,0.164,0.504,-0.178 (inactive),-0.146,-0.216,0.311,0.0952,-0.0273,1.51,-0.185,0.725,0.21,-0.197,0.574,-0.148,-0.043,0.421,-0.0354,0.432
CCOC(=O)C[C@H]1[C@H](OC(=O)c2cc3ccccc3oc2=O)[C@@H](NC(=O)C2CCCCC2)c2cc(OCCCO)ccc2N1C(=O)c1ccc2ccccc2n1,0.631,-0.245,-0.273,-0.34 (inactive),0.68,0.413,0.258,1.08,0.493,0.304,1.03,-0.26,0.4,0.242,-0.137,-0.0721,0.225,-0.188,0.767,0.131
C=CCOC(=O)[C@@H]1[C@H]2C(=O)O[C@H](c3ccccc3)[C@H](c3ccccc3)N2[C@H](c2ccc(OCCOC(=O)[C@H]3C[C@H]4C(=O)N[C@@H](CCCCNC(C)=O)C(=O)N4[C@H]3c3ccc(O)cc3)cc2)[C@@]12C(=O)Nc1ccc(I)cc12,1.3,-0.173,-0.119,0.711 (inactive),1.03,1.28,0.603,1.19,0.394,0.565,1.39,-1.66,0.576,0.419,0.232,-0.104,-0.232,-0.0496,0.818,1.07
C=CCC(OC(C)=O)[C@@H]1[C@@H](N(Cc2cccc3ccccc23)C(=O)Cc2ccc(F)cc2)c2cc(OCCCO)ccc2N1C(=O)Cc1ccc2ccccc2c1 (stereo not given in full),-0.182,-0.0551,0.315,-0.395 (inactive),0.2,-0.236,-0.285,-0.0987,-0.619,1.07,-0.28,0.874,-0.368,-0.571,0.158,-0.0179,-0.326,0.0129,-0.148,0.983
[N-]=[N+]=NCc1ccccc1C[C@]1(C(N)=O)N=C(c2ccc(OCCCO)cc2)O[C@H]1c1ccccc1CN=[N+]=[N-],1.49,1.51,1.29,-1.63 (inactive),0.72,0.265,-0.37,0.186,-0.9,1.41,0.842,-2.34,-0.854,1.98,1.12,0.0286,0.84,0.653,1.32,1.56
